These results are taken from ChEMBL document CHEMBL1201862, “PubChem BioAssay data set” (2004).

The whole screen tested about 400,000 compounds, of which about 2,100 (0.53%) were called active. About 14% were inconclusive and are not listed. No rule for the calls is given here. Many of the other results were omitted from the sample, so actives are more common in it than they were.

The target in the assay is Ataxin-2 (Homo sapiens) (UniProt Q99700). As to the kind of experiment: qHTS for Inhibitors of ATXN expression. It is filed as functional.
Chain of Ataxin-2 (Homo sapiens) (Q99700 whole entry): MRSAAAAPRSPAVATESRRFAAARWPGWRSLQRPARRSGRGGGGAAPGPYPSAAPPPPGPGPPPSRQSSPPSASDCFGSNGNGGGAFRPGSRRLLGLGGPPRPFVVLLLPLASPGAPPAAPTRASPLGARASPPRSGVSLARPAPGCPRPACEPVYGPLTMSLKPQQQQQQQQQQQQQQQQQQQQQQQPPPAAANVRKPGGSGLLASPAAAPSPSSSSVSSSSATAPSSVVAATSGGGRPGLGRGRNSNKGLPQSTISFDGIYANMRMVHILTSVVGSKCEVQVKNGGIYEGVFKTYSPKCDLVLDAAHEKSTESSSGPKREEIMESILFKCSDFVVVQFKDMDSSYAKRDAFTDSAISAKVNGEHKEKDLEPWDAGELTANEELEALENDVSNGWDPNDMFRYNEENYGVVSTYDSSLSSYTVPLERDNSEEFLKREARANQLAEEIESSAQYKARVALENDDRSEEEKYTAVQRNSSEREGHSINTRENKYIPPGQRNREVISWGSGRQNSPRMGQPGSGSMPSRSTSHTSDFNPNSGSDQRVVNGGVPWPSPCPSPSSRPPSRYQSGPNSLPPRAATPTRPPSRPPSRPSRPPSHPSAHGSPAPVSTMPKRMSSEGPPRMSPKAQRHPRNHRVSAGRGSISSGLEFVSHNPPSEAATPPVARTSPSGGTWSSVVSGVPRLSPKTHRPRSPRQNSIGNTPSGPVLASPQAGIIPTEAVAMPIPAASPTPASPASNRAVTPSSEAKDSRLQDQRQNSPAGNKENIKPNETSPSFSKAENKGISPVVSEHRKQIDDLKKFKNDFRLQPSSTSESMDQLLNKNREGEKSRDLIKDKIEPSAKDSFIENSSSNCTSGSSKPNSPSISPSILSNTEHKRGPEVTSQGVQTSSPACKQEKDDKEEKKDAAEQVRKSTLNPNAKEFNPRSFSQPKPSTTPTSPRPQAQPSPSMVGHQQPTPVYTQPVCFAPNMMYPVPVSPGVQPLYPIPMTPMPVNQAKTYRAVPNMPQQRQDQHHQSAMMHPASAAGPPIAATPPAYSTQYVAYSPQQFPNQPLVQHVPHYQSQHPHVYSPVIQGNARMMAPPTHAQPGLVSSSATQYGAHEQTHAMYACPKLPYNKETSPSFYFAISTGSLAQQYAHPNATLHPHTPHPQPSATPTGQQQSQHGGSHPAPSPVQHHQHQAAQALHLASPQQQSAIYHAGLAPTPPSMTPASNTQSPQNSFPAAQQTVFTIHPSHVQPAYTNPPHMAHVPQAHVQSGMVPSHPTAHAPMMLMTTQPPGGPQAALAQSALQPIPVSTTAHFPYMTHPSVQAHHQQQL
On to `O=C1OCCN1C(=O)[C@H]1[C@H](c2ccc(Cl)cc2)C(c2cccc(Cl)c2)=NN1c1ccccc1`, for which the Potency entry is “inactive”. Then `CCc1ccc(C(=O)Cn2ccsc2=N)cc1`, with “inactive”; and `Nc1c(S(=O)(=O)c2ccccc2)c2nc3ccccc3nc2n1C1CC1`, with “inactive”.

Consider `CCOC(=O)C1CCN(C(=O)C(C)Oc2ccc(Br)cc2)CC1` (stereo not given), for which the Potency result is “inactive”.

In the case of `COc1cc(C(=S)N2CCOCC2)ccc1OC(=O)c1ccc(Br)cc1`, the Potency result is “inactive”. With `COCCCNC(=O)C[S+]([O-])Cc1nc(-c2ccccc2C)oc1C` (stereo not given), the Potency entry is “inactive”. As for `CCCCOc1ccc(C(=O)C(CN2CCOCC2)c2ccccc2)cc1` (stereo not given), the Potency is 39.8 µM (active). Then `CCOC(=O)c1cnn2c(O)cc(C)nc12`, with “inactive”; and `O=C(N/N=C/c1c(O)ccc2ccccc12)c1[nH]ncc1Br`, with “inactive”; and `O=C(CN1CCN(Cc2ccccc2)CC1)Nc1ccc2c(c1)CCC2`, with “inactive”.

As for `Cc1ccc(-n2cc(CNCCCn3cccn3)c(-c3cccc(C)c3)n2)cc1`, the Potency was 20 µM (active). Consider `O=S(=O)(NC1CCSc2ccccc21)c1ccc(Cl)nc1` (stereo not given), for which the Potency entry was “inactive”. Consider `COC(=O)Cc1c(C(=O)OC)nnn1-c1cccc(C(F)(F)F)c1`, for which the Potency result is “inactive”. The same measure for `Cc1ccc(C(=O)NCCC(C)C)cc1NC(=O)c1nsc2ccccc12`: 25.1 µM (active); for `O=C(CNC(=O)c1ccccc1F)NCc1ccccn1`: “inactive”. Turning to `COc1ccc2cc(/C=N/NC(=O)CN(c3ccccc3C)S(=O)(=O)c3ccccc3)c(Cl)nc2c1`, the Potency entry was “inactive”. The same measure for `O=CN/C=C/c1cc(O)ccc1O`: 35.5 µM (active); for `Cc1ccc(S(=O)(=O)Nc2nc3n(n2)C(c2ccc(Cl)cc2)C=C(c2ccccc2)N3)cc1` (stereo not given): “inactive”.

In the case of `O=C(NCCC1=CCCCC1)C1CCC(CNc2nc(S)nc3ccccc23)CC1` (stereo not given), the Potency is 23.8 µM (active).

As to `O=[N+]([O-])c1ccc(-c2ccc(/C=N/Nc3nc(N4CCCCC4)nc(N4CCCCC4)n3)o2)cc1`, the Potency result was “inactive”.

For the compound `Cc1ccc(S(=O)(=O)N2CCOCC2)cc1NC(=O)COC(=O)/C=C/c1ccco1`, the Potency entry is “inactive”. The same measure for `C=CCC[C@@H](Cc1ccc(F)cc1)C(=O)OC[C@@H](Cc1c[nH]c2ccccc12)NC(=O)[C@H](CC=C)CC(=O)N(CCO)Cc1ccccc1`: 22.4 µM (active).

`Cc1cc(N2CCN(C(=O)Oc3ccc([N+](=O)[O-])cc3)CC2)c2ccccc2n1`: the Potency is 35.5 µM (active).

For the compound `CCN(CC)CCNC(=O)c1cc2cc(Br)ccc2s1`, the Potency result is “inactive”. Take `O=C(Nc1cc(Cl)ccc1N1CCOCC1)c1cc2ccccc2o1`: the Potency result is “inactive”. The same measure for `Cc1nc2ccc(S(=O)(=O)Nc3ccc(-c4nc5cccnc5s4)cc3)cc2s1`: “inactive”. Then `COCCC(=O)NCC1Cc2cc(Cl)cc(-c3ccc4[nH]ccc4c3)c2O1` (stereo not given), with “inactive”; and `CCOC(=O)c1cc(-c2ccccc2)nc2nc(N3CCCCC3)sc12`, with “inactive”; and `CCCOc1ccc(C2c3c(-c4ccccc4O)n[nH]c3C(=O)N2Cc2cccnc2)cc1` (stereo not given), with 35.5 µM (active). In the case of `O=C(CCCN1C(=O)c2cccnc2C1=O)Nc1ccccc1F`, the Potency entry is “inactive”. Then `COc1ccccc1NC(=O)Nc1nnc(Cc2ccc(F)cc2)s1`, with “inactive”; and `CC(C)(C)c1nc2ccccc2c2nnc(SCC(=O)Nc3nc4ccccc4s3)n12`, with 35.5 µM (active). Then `Cn1c(=S)n(C)c2ccccc21`, with “inactive”; and `O=c1nc2n(CCO)c3ccccc3cc-2c(=O)[nH]1`, with “inactive”; and `CCOC(=O)c1nc(Nc2ccccc2CC)c2ccccc2n1`, with “inactive”.

Turning to `Cc1ccc(S(=O)(=O)CCC(=O)OCC(=O)NC(C)c2ccccc2)cc1` (stereo not given), the Potency result is “inactive”. The same measure for `O=C(c1nc(-c2ccc(Cl)cc2)n2c1CCCCC2)N1CCN(c2ccc(F)cc2)CC1`: 22.4 µM (active). Then `CCCCc1ccc(-c2csc(/C(C#N)=C\c3ccco3)n2)cc1`, with “inactive”; and `O=C(c1ccccc1)C(CCC(CN1CCOCC1)C(=O)c1ccccc1)CN1CCOCC1` (stereo not given), with 14.1 µM (active). Then `COc1ccc(-c2[nH]c(-c3ccc(C)cc3)nc2SCC(=O)NCc2ccco2)cc1OC`, with “inactive”; and `Cc1cccn2c(=O)c3cc(C(=O)NCC4CCCO4)c(=N)n(C4CCCC4)c3nc12` (stereo not given), with “inactive”.

Consider `CCCCc1c(-c2cccc(Cl)c2)ncn1CCc1ccccc1OC`, for which the Potency is 31.6 µM (active). The same measure for `C(=N\Nc1nc(-c2cccnc2)nc2ccccc12)/c1ccccc1`: “inactive”; for `COc1ccc(/C=C/CN2CCCC(CCC(=O)NCc3ccc(F)c(F)c3)C2)cc1` (stereo not given): “inactive”.

`CCCc1c(-c2ccccc2Br)ncn1Cc1ccccc1OC`: the Potency was 31.6 µM (active). Then `COc1ccc(Cn2c(=O)[nH]c3cc(C(=O)NCCCN4CCCC4)ccc3c2=O)cc1`, with “inactive”; and `COc1ccc(CN2CCCC(N3CCN(c4cccc(Cl)c4)CC3)C2)cc1OC` (stereo not given), with “inactive”; and `O=C(NCCOc1ccccc1Cl)c1cccc2c1C(=O)c1ccc(Cl)cc1S2(=O)=O`, with 35.5 µM (active).

Take `COc1ccc([N+](=O)[O-])c(OC)c1C(=O)NC(=O)Nc1c(F)cc(F)cc1F`: the Potency result was “inactive”. The same measure for `Cc1ccc(C(=O)COC(=O)c2cccc(NC(=O)c3ccc(Cl)cc3Cl)c2)cc1`: 35.5 µM (active); for `CCN(CC)c1ccc2cc(-c3nnc(-c4ccncc4)o3)c(=O)oc2c1`: “inactive”.

For `CCCCCC[n+]1ccccc1C=Cc1ccc(N(C)C)cc1`, the Potency is 7.94 µM (active).

Turning to `CCCN(CCC)c1ccc(/C=C/c2ccc3cc(OCC)ccc3n2)cc1`, the Potency result was “inactive”. Then `CCCOC(=O)c1cccc(Nc2nc(-c3cccnc3)nc3ccccc23)c1`, with 35.5 µM (active). `COCCn1c(N)c(C#N)c2nc3ccccc3nc21`: the Potency entry is “inactive”. The same measure for `CCOc1ccc(C2C(C(=O)OC)=CN(C(C)c3ccccc3)C=C2C(=O)OC)cc1` (stereo not given): “inactive”; for `CCCCCCCNC(=O)C1(CC2CC(c3ccc(Cl)cc3)=NO2)CCNCC1` (stereo not given): 25.1 µM (active); for `Cc1cccc(COC[C@H](Cc2ccccc2)N2CCN(C(=O)c3cccc(Cl)c3)CCC2=O)c1`: 25.1 µM (active).

As to `COc1ccc(-c2cc3ccc(O)c(CN4CCCC(C)C4)c3oc2=O)cc1OC` (stereo not given), the Potency result was “inactive”. Then `Cc1nc(-c2ccc(S(=O)(=O)Nc3cc(S(=O)(=O)N(C)C)ccc3C)s2)cs1`, with “inactive”; and `CN=C(S)N1N=C(c2ccc(C)cc2)CC1c1ccc(N(C)C)cc1` (stereo not given), with “inactive”. For `Cn1c(SC2=CS(=O)(=O)c3ccccc32)nc2ccccc21`, the Potency is 15.8 µM (active). Then `COc1cccc(N/C=C/C(=O)c2ccc(Cl)cc2)c1`, with “inactive”; and `CCOCCCn1/c(=N/C(C)=O)c(C#N)cc2c(=O)n3cccc(C)c3nc21`, with “inactive”; and `NC(=S)c1cc2cc(Cl)ccc2oc1=O`, with “inactive”. `N#CC(C#N)=c1ccc2c(c1)NC1(CCCCC1)N=2`: the Potency was 12.6 µM (active).

`CCc1c(O)nc2c(c(C)nn2-c2ccccc2)c1C`: the Potency result is “inactive”. As to `O=C(CSc1ncccn1)N1CCc2ccccc2C1`, the Potency result was “inactive”. For `Cn1c(=O)[nH]c(=O)c2c1nc(N1CCCCCC1)n2Cc1cccc2ccccc12`, the Potency was 44.7 µM (active). Take `COc1ccc(CCNc2ncnc3c2cnn3-c2cc(Cl)ccc2C)cc1`: the Potency is 22.4 µM (active). The same measure for `O=C(Nc1ccccc1)Nc1sccc1-c1nc2ccccc2s1`: “inactive”; for `CSc1ccc(/C=C2\CCn3c2nc2cc(C(=O)O)ccc2c3=O)cc1`: “inactive”.

`O=C(c1ccccc1)c1ccc(OCC(O)CNCc2ccc(F)cc2)cc1` (stereo not given): the Potency result is “inactive”. Turning to `Cc1ccc(N2C(=O)C3C(C(=O)c4ccccc4)=NN(c4ccccc4)C3C2=O)cc1` (stereo not given), the Potency result is “inactive”. Consider `OCCn1ccc(-c2ccccc2OCc2ccc(F)cc2)n1`, for which the Potency result is “inactive”. For the compound `O=C(O)COc1ccccc1/C=N/Nc1ccc(S(=O)(=O)Nc2ccc(Cl)cc2)cc1[N+](=O)[O-]`, the Potency entry was “inactive”.

With `CCOC(=O)c1cc(-c2ccc3c(c2)OCO3)nc2onc(C)c12`, the Potency result is “inactive”. As for `O=C(NCc1ccccc1Cl)C1CCN(S(=O)(=O)c2ccc(-n3cnnn3)cc2)CC1`, the Potency result is “inactive”. As for `O=C(O)c1ccccc1-c1ccccc1C(=O)Nc1ccc2c(c1)nc(O)c1ccccc12`, the Potency result was “inactive”. Consider `O=C(CN1C(=O)NC2(CCCCC2)C1=O)Oc1ccc2ccc(=O)oc2c1`, for which the Potency result was “inactive”. The same measure for `O=C(NNc1ccccn1)C(c1ccccc1)c1ccccc1`: “inactive”. For the compound `CCn1c2ccccc2c2cc(CNCc3ccc(OC)cc3OC)ccc21`, the Potency was 42.3 µM (active).

With `CCCCCN1C(C(=O)c2ccccc2)=C(NC(=O)c2ccc(OC)c(OC)c2)c2ccccc2S1(=O)=O`, the Potency entry was “inactive”. For `O=C(Nc1cccc(S(=O)(=O)N2CCCCC2)c1)c1ccc(OCC2CCCO2)cc1` (stereo not given), the Potency result is “inactive”. Then `CCOC(=O)C1=NOC2(C1)C(=O)Nc1ccc(OC(F)(F)F)cc12` (stereo not given), with 39.8 µM (active); and `Cc1ccc(S(=O)(=O)NN=C2CCc3ccccc32)cc1`, with “inactive”. `O=C(NCc1cccnc1)/C(=C\c1ccc(-c2ccc(Cl)c(Cl)c2)o1)S(=O)(=O)c1ccccc1`: the Potency is 22.4 µM (active).

Turning to `CCOC(=O)c1c(NC(=O)c2ccc(S(=O)(=O)N3CCC(C)CC3)cc2)sc2c1CCN(CC)C2`, the Potency entry was “inactive”. Then `COc1ccccc1OCc1nnc(SCC(=O)N2CCCCC2)o1`, with “inactive”.

With `COc1ccc(OC)c2cc3ccccc3cc12`, the Potency is 17.8 µM (active). Take `CCc1nc2sc(C(C)=O)c(N)c2c2c1CCCC2`: the Potency result is “inactive”.

As to `Cc1ccc(C)c(N2CCN(C(=O)c3ccc(Cn4c(=S)[nH]c5ccc(N6CCOCC6)cc5c4=O)cc3)CC2)c1`, the Potency entry was “inactive”. Then `C1=C(c2ccc(-c3ccccc3)cc2)Nc2ncnn2C1c1ccco1` (stereo not given), with “inactive”; and `CCCCN1CCc2c(c3ccccc3n2Cc2ccccc2)C1`, with 28.2 µM (active); and `CN(CCC1CCCCO1)C(=O)CCc1nnc(CCCCc2ccccc2)o1` (stereo not given), with “inactive”. The same measure for `Cc1cccc(CNC(=O)CCCn2nc(C)c3c(C)n(-c4ccccc4)nc3c2=O)c1`: “inactive”; for `COc1cc2c3nnc(-c4ccccc4)c-3cn(Cc3ccccc3F)c2cc1OC`: “inactive”. The same measure for `CC(C)C[C@@H](CN1CCC[C@@H]1CN1C(=O)C(=O)NC[C@@H]1Cc1ccccc1)N1C[C@H](Cc2ccc(O)cc2)N(CC2CCCCCC2)C(=O)C1=O`: 28.2 µM (active); for `CCc1cc(=O)oc2c(CNCc3ccc(OC)cc3OC)c(O)c(Cl)cc12`: “inactive”.

Regarding `Cc1ccc(C23OCCN2CCn2nc4ccccc4c23)cc1` (stereo not given), the Potency result is “inactive”.
